Here are results for five compounds from PubChem BioAssay.

The nature of test [1]: optical density shifts of acrAB sulA E. coli – strain DRC41, OD650, 48 h, E. coli filamentation inducer project, primary screen (AID 1152).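 Also: E. coli MC1000 strain DRC41 lacking acrAB efflux pump and sulA.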 The following applies: higher = more signal, called active from +8 up or from −8 down.
Test [2] is described as follows: probe aLefty1 binding on compound microarray – biochemical, small-molecule microarray, 635/667 nm fluorescence, primary screen (AID 1153).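 Also: score merges spot fluorescence with signal-to-noise ratio from the scanned slide images.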 The following applies: higher = more signal.
The nature of test [3]: plasmodial surface anion channel blockers, osmotic lysis – cell-based, P. falciparum Indochina, OD700, 1 h, primary screen (AID 1154). To be noted: P. falciparum Indochina infected RBC osmotic lysis, higher = more signal, called active from +8 up or from −8 down.
A short description of test [4]: plasmodial surface anion channel blockers, osmotic lysis – cell-based, P. falciparum Indochina, OD700, 2 h, primary screen (AID 1155).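 Also: lysis reports solute entry through the parasite surface anion channel PSAC.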 The following applies: P. falciparum Indochina infected erythrocytes, higher = more signal, called active from +8 up or from −8 down.
Test [5] can be described thus: changes in parasitized red cell lysis, either direction – P. falciparum Indochina, OD700, 3 h, PSAC antagonist project, primary screen (AID 1156). The following applies: P. falciparum-infected erythrocytes, osmotic lysis, higher = more signal, called active from +8 up or from −8 down.
A short description of test [6]: plasmodial surface anion channel blockers, osmotic lysis – cell-based, P. falciparum Indochina, OD700, 18 h, primary screen (AID 1157). To be noted: P. falciparum Indochina infected erythrocytes, osmotic lysis OD700, 18 h; higher = more signal, called active from +8 up or from −8 down.
A short description of test [7]: S6 kinase pathway phospho-S6 level changes – cell-based, A549, cytoblot, luminescence, serum-stimulated, primary screen (AID 1158).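 Also: serum-stimulated A549 lung adenocarcinoma cells; signal is phosphorylated S6 detected by cytoblot immunostaining with HRP secondary.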 The following applies: 5 h, higher = more signal.
Test [8] has as its target NADPH oxidase 2 (Homo sapiens) (UniProt P04839). In words: compounds shifting NOX2 Amplex Red fluorescence – cell-based, HEK293-NOX2, PMA-stimulated, NOX inhibitor project, primary screen (AID 1159). Also: test concentration not given here. To be noted: 45 min, higher = more signal, called active from +8 up or from −8 down.
Test [9] deals with NADPH oxidase 4 (Homo sapiens) (UniProt Q9NPH5). Briefly: compounds shifting NOX4 Amplex Red fluorescence – cell-based, HEK293-NOX4, tetracycline-induced, NOX inhibitor project, primary screen (AID 1160). The following applies: HEK293-NOX4, Amplex Red H2O2 fluorescence, 45 min; higher = more signal, called active from +8 up or from −8 down.
Chain of NADPH oxidase 4 (Homo sapiens) (Q9NPH5 whole entry, looked up): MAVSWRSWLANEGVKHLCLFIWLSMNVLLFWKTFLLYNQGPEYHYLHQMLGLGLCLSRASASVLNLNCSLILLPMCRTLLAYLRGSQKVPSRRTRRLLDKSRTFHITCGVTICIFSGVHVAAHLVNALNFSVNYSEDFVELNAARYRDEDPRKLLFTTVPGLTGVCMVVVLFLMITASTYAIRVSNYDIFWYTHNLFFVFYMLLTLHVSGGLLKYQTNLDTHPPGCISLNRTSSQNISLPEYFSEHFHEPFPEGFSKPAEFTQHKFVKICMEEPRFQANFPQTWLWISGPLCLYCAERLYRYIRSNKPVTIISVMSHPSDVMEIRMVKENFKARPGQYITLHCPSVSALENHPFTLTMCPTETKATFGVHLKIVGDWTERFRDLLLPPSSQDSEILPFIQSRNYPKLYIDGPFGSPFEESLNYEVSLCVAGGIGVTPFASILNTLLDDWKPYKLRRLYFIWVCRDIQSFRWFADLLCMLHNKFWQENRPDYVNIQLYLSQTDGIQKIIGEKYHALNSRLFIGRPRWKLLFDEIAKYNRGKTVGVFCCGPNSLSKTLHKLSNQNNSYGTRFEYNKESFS
Test [10] has as its target NADPH oxidase 5 (Homo sapiens) (UniProt Q96PH1). Briefly: compounds shifting NOX5 Amplex Red fluorescence – cell-based, HEK293-NOX5, NOX inhibitor project, primary screen (AID 1161). To be noted: HEK293-NOX5, ionomycin, 45 min, higher = more signal.
Test [11] can be described thus: compound effects on lung adenocarcinoma cell viability – A549, calcein-AM fluorescence, 48 h, basal, profiling panel (AID 1162). Also: test concentration not given here. To be noted: higher = more signal.
Test [12] is described as follows: compound effects on differentiated 3T3-L1 adipocyte viability – cell-based, 3T3-L1 adipocytes, calcein-AM fluorescence, 48 h, basal, profiling panel (AID 1163). Also: test concentration not given here. The following applies: 3T3-L1 adipocytes viability, higher = more signal.
A short description of test [13]: compound effects on hepatocellular carcinoma cell viability – HepG2, calcein-AM fluorescence, 48 h, basal, profiling panel (AID 1164). Also: test concentration not given here. To be noted: higher = more signal.
The nature of test [14]: compound effects on multiple myeloma cell viability – MM1S, calcein-AM fluorescence, 48 h, basal, profiling panel (AID 1165).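 Also: viability of MM1S multiple myeloma cells under basal unstimulated conditions; test concentration not given here.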 The following applies: higher = more signal.
The nature of test [15]: calcein-AM signal in unstimulated myeloma cells – cell-based, calcein-AM fluorescence, 48 h, PK04 Diversity Set, profiling panel (AID 1166).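 Also: cells grown under basal conditions without added stimulus; test concentration not given here.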 To be noted: RPMI8226 myeloma viability, higher = more signal.
Test [16] in a line: JC-1 mitochondrial signal, unstimulated HepG2 cells – cell-based, JC-1 fluorescence, 24 h, 100 nL compound, profiling panel (AID 1167). Also: test concentration not given here. To be noted: HepG2 mitochondrial potential, higher = more signal.
A short description of test [17]: JC-1 mitochondrial signal, unstimulated adipocytes – cell-based, JC-1 fluorescence, 3T3-L1 adipocytes, 24 h, 100 nL compound, profiling panel (AID 1168). Also: test concentration not given here. The following applies: JC-1 mitochondrial fluorescence, higher = more signal, called active from +8 up or from −8 down.
A short description of test [18]: JC-1 mitochondrial signal, unstimulated myeloma cells – cell-based, JC-1 fluorescence, RPMI8226, 24 h, 100 nL compound, profiling panel (AID 1169). Also: test concentration not given here. The following applies: JC-1 mitochondrial potential fluorescence, higher = more signal.
A short description of test [19]: JC-1 mitochondrial signal, unstimulated MM1S myeloma – cell-based, JC-1 fluorescence, 24 h, 100 nL compound, profiling panel (AID 1170). Also: test concentration not given here. The following applies: MM1S mitochondrial potential, higher = more signal.
Test [20] is described as follows: resazurin metabolic signal in A549 cells – cell-based, resazurin fluorescence, 24 h, PK04 Diversity Set, profiling panel (AID 1171). Also: test concentration not given here. The following applies: A549 viability, higher = more signal, called active from +8 up or from −8 down.

Activity calls are given as the source filed them.

Chain of NADPH oxidase 5 (Homo sapiens) (Q96PH1 whole entry, looked up): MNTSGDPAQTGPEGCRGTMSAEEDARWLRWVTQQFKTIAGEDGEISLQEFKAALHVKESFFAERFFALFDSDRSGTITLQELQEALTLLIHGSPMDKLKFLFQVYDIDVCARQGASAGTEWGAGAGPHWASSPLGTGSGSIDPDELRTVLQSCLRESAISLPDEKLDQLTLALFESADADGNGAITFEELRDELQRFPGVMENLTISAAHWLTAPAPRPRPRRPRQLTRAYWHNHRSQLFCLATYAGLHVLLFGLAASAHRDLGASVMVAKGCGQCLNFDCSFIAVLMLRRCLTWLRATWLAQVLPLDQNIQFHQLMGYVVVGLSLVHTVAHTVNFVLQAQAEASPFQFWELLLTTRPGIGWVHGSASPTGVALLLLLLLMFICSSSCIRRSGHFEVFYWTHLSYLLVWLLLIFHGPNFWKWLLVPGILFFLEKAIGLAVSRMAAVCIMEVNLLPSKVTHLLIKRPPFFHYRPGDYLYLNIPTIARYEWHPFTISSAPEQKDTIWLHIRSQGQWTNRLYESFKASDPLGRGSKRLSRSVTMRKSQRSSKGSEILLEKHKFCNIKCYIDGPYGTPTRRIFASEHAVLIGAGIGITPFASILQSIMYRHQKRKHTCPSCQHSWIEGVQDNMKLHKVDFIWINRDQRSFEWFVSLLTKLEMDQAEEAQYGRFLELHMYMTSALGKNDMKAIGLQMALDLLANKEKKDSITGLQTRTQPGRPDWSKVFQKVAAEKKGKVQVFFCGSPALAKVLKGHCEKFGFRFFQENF
Chain of NADPH oxidase 2 (Homo sapiens) (P04839 whole entry, looked up): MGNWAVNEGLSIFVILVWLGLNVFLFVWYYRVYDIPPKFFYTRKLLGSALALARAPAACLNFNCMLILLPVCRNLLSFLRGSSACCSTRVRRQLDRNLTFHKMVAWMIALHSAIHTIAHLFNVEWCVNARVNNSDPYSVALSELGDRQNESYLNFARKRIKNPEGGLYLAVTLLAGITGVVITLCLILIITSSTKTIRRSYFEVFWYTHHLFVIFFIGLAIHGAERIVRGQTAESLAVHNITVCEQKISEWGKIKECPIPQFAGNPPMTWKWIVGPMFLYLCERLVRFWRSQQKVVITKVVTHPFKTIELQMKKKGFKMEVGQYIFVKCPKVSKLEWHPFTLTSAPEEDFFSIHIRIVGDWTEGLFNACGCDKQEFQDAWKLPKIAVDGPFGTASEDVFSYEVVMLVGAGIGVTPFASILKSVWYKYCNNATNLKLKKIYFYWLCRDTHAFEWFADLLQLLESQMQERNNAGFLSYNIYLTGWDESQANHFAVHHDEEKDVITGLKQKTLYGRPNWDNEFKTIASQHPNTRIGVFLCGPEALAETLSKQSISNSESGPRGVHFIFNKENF

Regarding `CCOC(=O)C1=CC[C@@H](c2cc(Cl)ccc2Cl)N(S(=O)(=O)c2ccc(C)cc2)[C@H]1c1ccc(OC)cc1`, the z-score in test [1] was -0.718 (inactive); in test [3], 2.98 (inactive); in [4], 1.92 (inactive); in test [5], 0.926 (inactive); in [6], 0.826 (inactive); in test [7], -0.371. The z-score in test [8] was 0.28 (inactive); in [9], -0.51 (inactive); in [10] it was 0.465; in test [11] it was -0.41; in test [12], -0.603; in test [13], 0.118. For the same compound, the z-score in test [14] was -0.852; in test [15], 0.199; in [16], 1.17; in test [17], -1 (inactive); in [18], 0.642; in test [19] it was -2.07. Moreover, the z-score in [20] was -0.629 (inactive). The compound also had a composite z-score in test [2] of 0.369.
As to `C=C(COC)/C(=C/C[C@@H](OC(=O)c1ccncc1)c1cccc(OCCO)c1)c1cnc2ccccc2c1`, the z-score in [1] is -0.0626 (inactive); in [3], 18.8 (active); in [4] it was 6.49 (inactive); in test [5], -1.32 (inactive); in test [6], 1.29 (inactive); in [7] it was 0.507. In addition, the z-score in test [8] was -1.47 (inactive); in test [9] it was -0.256 (inactive); in test [10], -3.1; in test [11], 0.0954; in [12] it was 0.542; in [13] it was -1.03. Further, the z-score is -2.17 in test [14]; -0.307 in test [15]; 0.862 in test [16]; -1.76 (inactive) in [17]; 0.187 in [18]; 0.276 in test [19]. Also, the z-score in test [20] is -0.634 (inactive). In addition, the composite z-score in test [2] was determined as 0.664.
Take `O=C(NC1CC1)[C@@H]1c2ccccc2C(=O)N(Cc2ccccc2)[C@H]1c1ccc(CO)cc1`: the z-score was 0.651 (inactive) in test [1]; 2.58 (inactive) in test [3]; 0.258 (inactive) in [4]; 1.38 (inactive) in test [5]; 0.0604 (inactive) in test [6]; 0.666 in test [7]. Moreover, the z-score in test [8] is -0.962 (inactive); in test [9], 0.623 (inactive); in test [10] it was -1.52; in test [11] it was 1.3; in [12] it was -0.429; in [13], 1.46. The z-score was 0.293 in test [14]; 0.217 in [15]; 2.33 in [16]; 1.07 (inactive) in test [17]; 0.135 in test [18]; -0.319 in [19]. In test [20], the z-score was 0.139 (inactive). The composite z-score in test [2] was found to be 0.0191.
As for `CCOC(=O)C1=CC[C@@H](c2ccccc2)N(S(=O)(=O)c2ccc(C)cc2)C1`, the z-score in test [1] was -1.46 (inactive); in test [3], 2.45 (inactive); in test [4], 0.596 (inactive); in [5], 0.517 (inactive); in [6] it was 0.509 (inactive); in test [7], -0.506. Also, the z-score in [8] is -0.0336 (inactive); in [9] it was -1.44 (inactive); in test [10] it was -1.63; in test [11], -0.747; in [12], -0.384; in test [13], -0.165. In addition, the z-score in test [14] is -1.22; in test [15], -1.62; in test [16], 0.546; in [17], -1.07 (inactive); in test [18], 0.84; in test [19] it was -0.977. For the same compound, in test [20], the z-score is -0.145 (inactive). Further, the composite z-score in test [2] is 0.638.
Take `C=CCOC(=O)[C@@H]1[C@H]2C(=O)O[C@H](c3ccccc3)[C@H](c3ccccc3)N2[C@H](c2ccc(OCCOC(=O)[C@H]3C[C@H]4C(=O)N[C@@H](CC(C)C)C(=O)N4[C@H]3c3ccc(O)cc3)cc2)[C@@]12C(=O)Nc1ccc(I)cc12`: the z-score was 0.715 (inactive) in test [1]; 2.42 (inactive) in test [3]; 1.47 (inactive) in test [4]; 0.946 (inactive) in test [5]; 0.792 (inactive) in [6]; 0.171 in test [7]. In addition, the z-score in test [8] was 1.75 (inactive); in [9], 1.66 (inactive); in test [10] it was 1.36; in [11], 0.15; in test [12] it was 0.325; in [13], 1.02. Further, the z-score in test [14] is 0.38; in [15] it was 1.08; in [16] it was -0.227; in [17], 3.06 (inactive); in [18], -0.952; in test [19], -0.838. For the same compound, the z-score in test [20] was -0.0756 (inactive). This compound also came in with a composite z-score in [2] of 0.0278.
